The record followed here is PubChem BioAssay (NCI).

The panel holds about 83,000 compounds, 20% with a hit somewhere; the sample as a whole holds those more often.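 Values shown are percent growth following 48 h exposure of cells in 96-well plates to a single concentration of compound; below 10 was considered active.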 Values without a mark were called inactive. Calls of active or inactive are those of the source.

Experiment in all cases: NCI-60 one-dose screen, 48 h (100 = growth as untreated, 0 = no growth, -100 = all killed)
What all share (details): 10 µM unless noted

Assay [1] relates to T-47D breast.
In assay [2] the test system is BT-549 breast.
The subject of assay [3] is MDA-MB-435 melanoma.
The subject of assay [4] is SW-620 colon.
Assay [5] deals with MCF7 breast.
The subject of assay [6] is HCT-116 colon.
For assay [7], the system named is HCC-2998 colon.
Assay [8] has as its system KM12 colon.

In the case of `NS(=O)(=O)c1cnccc1Oc1cccc2cccnc12`, the growth in assay [1] was 109%; in assay [2], 93.3%; in assay [3], 108%; in assay [4], 106%; in assay [5], 93.4%; in assay [6], 97%. Besides, the figures for the growth in assay [7] and in assay [8] were 95.9% and 107%, respectively.
On to `O=C(NC(Cc1nnc2n(Cc3ccccc3)c(=O)c3c4c(sc3n12)CCCC4)c1ccc(Cl)cc1)c1ccccc1` (configuration not stated), for which the growth in assay [1] was 85.3%; in assay [2], 107%; in assay [3], 56.8%; in assay [4], 73.1%; in assay [5] it was 84.9%; in assay [6], 87.1%. The growth is 68.5% in assay [7] and 98.7% in assay [8].
In the case of `C=C(C)[C@@H]1CC[C@]2(C(=O)NC3CCCCC3)CC[C@]3(C)[C@H](CC[C@@H]4[C@@]5(C)CCCNC(C)(C)[C@@H]5CC[C@]43C)[C@@H]12`, the growth is -32.8% (active) in assay [1]; 85.4% in assay [2]; 6.98% (active) in assay [3]; -76.1% (active) in assay [4]; 16.5% in assay [5]; -13.8% (active) in assay [6]. Moreover, the growth was -16% (active) in assay [7] and 16.7% in assay [8].
`O=C(NCCCNc1cc(-c2cn(-c3ccccc3)nc2-c2cccc(O)c2)ccn1)c1cccc(O)c1`: the growth was 8.13% (active) in assay [1]; 37.5% in assay [2]; 32.1% in assay [3]; 51% in assay [4]; 47.3% in assay [5]; 47.3% in assay [6]. Moreover, the figures for the growth in assay [7] and in assay [8] were 64.8% and 45.3%, respectively.
Consider `COc1ccc(-c2cc(-c3cc(OC)ccc3OC)nc(SCC(=O)c3ccccc3)c2C#N)cc1`, for which the growth in assay [1] was 80.8%; in assay [2] it was 109%; in assay [3] it was 103%; in assay [4], 98.6%; in assay [5] it was 98.3%; in assay [6] it was 88.5%. In addition, the growth in assay [7] is 108%; in assay [8] it was 96.8%.
`COc1cccc2c1C(=O)c1c(O)c3c(c(O)c1C2=O)CC(O)(/C(C)=N/NC(=O)CCCCC(=O)N/N=C(\C)C1(O)Cc2c(O)c4c(c(O)c2C(OC2CC(N)C(O)C(C)O2)C1)C(=O)c1c(OC)cccc1C4=O)CC3OC1CC(N)C(O)C(C)O1` (configuration not stated): the growth was -16.2% [5 µM] (active) in assay [1]; -21.6% [5 µM] (active) in assay [2]; -87.6% [5 µM] (active) in assay [3]; -32.3% [5 µM] (active) in assay [4]; 2.23% [5 µM] (active) in assay [5]; -3.01% [5 µM] (active) in assay [6]. For the same compound, the growth in assay [7] was -53.9% [5 µM] (active); in assay [8], -21.6% [5 µM] (active).
As for `C=CCn1c(C)nc2cc(Nc3nc(Cl)nc4ccccc34)ccc21`, the growth in assay [1] is 81.5%; in assay [2], 94.8%; in assay [3] it was 93.3%; in assay [4], 102%; in assay [5], 94.6%; in assay [6], 91.5%. The growth in assay [7] is 101%; in assay [8] it was 95.2%.
On to `CC/C=C\C[C@H](O)C/C=C1/C(=O)C=C[C@@H]1C/C=C\CCCCO`, for which the growth is 21.6% in assay [1]; -8.67% (active) in assay [2]; -5.88% (active) in assay [3]; -12.4% (active) in assay [4]; 13.3% in assay [5]; -64.6% (active) in assay [6]. Besides, the values for the growth in assay [7] and in assay [8] were 6.24% (active) and -16.1% (active), respectively.
As for `NS(=O)(=O)c1cnccc1Sc1ccncc1S(N)(=O)=O`, the growth is 57% in assay [1]; 96.4% in assay [2]; 106% in assay [3]; 113% in assay [4]; 88.9% in assay [5]; 106% in assay [6]. For the same compound, the growth in assay [7] is 85.8%; in assay [8], 108%.
As to `COc1ccc(-c2nc(SCCC(C)C)nc(N/N=C\c3cccc([N+](=O)[O-])c3)c2C#N)cc1`, the growth in assay [1] was 27.5%; in assay [2] it was 63.2%; in assay [3], 56.3%; in assay [4], 15.5%; in assay [5], 35.6%; in assay [6], 23.5%. The growth is 52% in assay [7] and 27.1% in assay [8].
For the compound `Cn1c(-c2c(N)n(Cc3ccc(C(F)(F)F)cc3)c3nc(C#N)c(C#N)nc23)nc2ccccc21`, the growth was 4.18% (active) in assay [1]; 7.95% (active) in assay [2]; 14.9% in assay [3]; 6.57% (active) in assay [4]; 8.74% (active) in assay [5]; -29% (active) in assay [6]. In addition, the values for the growth in assay [7] and in assay [8] were 14.7% and 5.33% (active), respectively.
Take `CN(Cc1cnc2nc(N)nc(N)c2n1)c1ccc(C(=O)N[C@@H](CCc2nn[nH]n2)c2nn[nH]n2)cc1`: the growth in assay [1] is 75.9%; in assay [2], 53.2%; in assay [3] it was 38.5%; in assay [4] it was 20.1%; in assay [5], 17%; in assay [6], 18.3%. Also, the growth was 52.6% in assay [7] and 33% in assay [8].
As for `N#C/C(=C\c1ccc(Br)cc1)n1nnc2cc(F)c(F)cc21`, the growth in assay [1] is -1.87% (active); in assay [2], 22.2%; in assay [3], 4.75% (active); in assay [4], 13.2%; in assay [5], 14%; in assay [6], 15.3%. In addition, the growth in assay [7] was 40%; in assay [8] it was 10.3%.
As to `Cc1ccc(-c2cc(-c3ccccc3C)[nH]c(=O)c2C#N)s1`, the growth is 86.5% in assay [1]; 79.4% in assay [2]; 94.9% in assay [3]; 95.6% in assay [4]; 89% in assay [5]; 91.8% in assay [6]. In addition, the figures for the growth in assay [7] and in assay [8] were 111% and 95.3%, respectively.
